This is a sample that favours compounds with a hit; in the whole collection about 2.2% have one here.
FUS yeast rescue: rescues growth of FUS-expressing yeast; S. cerevisiae FUS-expressing, growth rescue, OD600, 24 h; Potency, µM (series often up to 76.6 µM), most hits filed as activators; 390,000 compounds, 0.24% hits; AID 1347120;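 also: plate controls were DMSO vehicle for no effect and reference control for full effect; nearly all actives have a fitted effect of over 55% in size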
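Yeast FUS proteinopathy model; galactose-induced FUS (2%), starting OD 0.005. Cpds in dilution series, 24hr, 30C, 99% humidity. Abs 600 nm growth. Pos ctrl CP55940 (top 92uM final); neg ctrl DMSO.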
aSyn rescue: alpha-synuclein toxicity inhibition in yeast; Yeast expressing alpha-synuclein, growth rescue, BacTiter-Glo, 24 h; Potency, µM (doses to about 46.1 µM), inactives show at the highest dose growth rescue (activation), actives largely listed as activators; 370,000 compounds, 0.14% hits; AID 652106; also: % of control where 0% means no effect; nearly all actives have a fitted effect of over 65% in size
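Screening used galactose-induced yeast with toxic alpha-synuclein levels, exposed to compound for 24 hr at 30 deg C. Cell growth, read with BacTiter-Glo luminescence, gave the measured signal.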
Abeta yeast res: restores growth of yeast expressing A-beta42 peptide; yeast expressing A-beta42, growth rescue, OD600, 48 h; response scale: 0% DMSO, 100% iron-clioquinol control; Potency, µM (highest dose often 46.1 µM), actives largely listed as activators; 410,000 compounds, 0.063% hits; AID 1347071; also: nearly all actives have a fitted effect of over 55% in size
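Yeast growth medium received pinned compounds, then yeast cells expressing toxic A-beta were added; plates incubated at 30 C for 48 hr. Growth read as absorbance at 600 nm, normalized to DMSO and equimolar FeCl3 plus clioquinol controls.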
Mito fusion yeast: blocks mitochondrial division or promotes mitochondrial fusion; S. cerevisiae fusion-defective mutant growth rescue, CellTiterGlo 48 h; Potency, µM (series often up to 46.1 µM), for the others: top-dose growth rescue (activation), usual class: activators; 320,000 compounds, 0.23% hits; also: % of control where 0% means no effect; nearly all actives have a fitted effect of over 45% in size
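Yeast fusion mutant, YPEG (non-fermentable carbon), compound, 48 h at 37C non-permissive; CellTiterGlo added, 10 min RT, luminescence read. Rescued growth = division inhibition.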
TDP43 rescue: rescues yeast growth from TDP-43 toxicity; AID 652104; Potency, µM (top dose mostly 46.1 µM), inactives show top-dose growth rescue (activation), hits mostly activators; TDP-43 expressing yeast growth rescue, BacTiter-Glo, 24 h; 410,000 compounds, 1.8% hits; also: % of control where 0% means no effect; nearly all actives have a fitted effect of over 50% in size
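In this qHTS, compounds that restore growth of yeast expressing TDP-43 appear as activators. Cells (OD600=0.02, galactose medium, raffinose-pregrown) are incubated with compound 24 hr at 30 deg C and growth is quantified by BacTiter-Glo.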
Numbers without * were called inactive. Calls follow the shape of the dose curve; as a rule, active = well fitted curve in the direction sought with a large enough effect; inconclusive = small, poorly fitted or top-dose-only effect, or another doubt; inactive = no such curve, though single readings can be large; an effect the other way counts as inactive or inconclusive. Potency is read from the fitted curve at half-maximal effect.

`Fc1cccc(Cn2ccc(-c3ccc4c(c3)OCO4)n2)c1` gave FUS yeast rescue inactive, aSyn rescue -14%, Abeta yeast res inactive, Mito fusion yeast 1% and TDP43 rescue 13µM*.
Screening O=C(NCC1CCCO1)c1cccc2c1C(=O)c1ccc(N3CCC(Cc4ccccc4)CC3)cc1S2(=O)=O (stereo not drawn) returned FUS yeast rescue 10µM*, aSyn rescue 3%, Abeta yeast res inactive and TDP43 rescue -2%.
c1ccc(OCCNc2ccn3nc(-c4ccco4)cc3n2)cc1 was read as FUS yeast rescue inactive, aSyn rescue -9%, Abeta yeast res inactive and TDP43 rescue 16µM*.
For CCCCOc1ccc(C2=NC(c3ccncc3)=Nc3ccc(OCC)cc3N2)cc1 the results were FUS yeast rescue inactive, Abeta yeast res inactive and TDP43 rescue 27%.
O=C(CSc1ccc(-c2ccco2)nn1)Nc1ccccc1F was read as FUS yeast rescue inactive, aSyn rescue 7%, Abeta yeast res inactive, Mito fusion yeast 6% and TDP43 rescue 28µM*.
Screening Cc1ccccc1-c1cc(C(=O)Nc2sc(C)c(C)c2C(N)=O)c2ccccc2n1 returned FUS yeast rescue inactive, aSyn rescue -18%, Abeta yeast res inactive, Mito fusion yeast 17% and TDP43 rescue 22µM*.
NNC(=O)c1cc2cc(Oc3ccccc3)ccc2[nH]1 was read as FUS yeast rescue inactive, aSyn rescue 1%, Abeta yeast res inactive, Mito fusion yeast 7% and TDP43 rescue 10µM*.
Screening CC(=O)CSc1nc(N)c(C#N)c(-c2cccs2)c1C#N returned FUS yeast rescue inactive, aSyn rescue -5%, Abeta yeast res inactive, Mito fusion yeast 4% and TDP43 rescue 9%.
Screening O=C(COc1ccccc1C(=O)Nc1ccccc1)Nc1ccccc1F returned aSyn rescue -1%.
For Cn1c(NCCN2CCCC2)nc2cc(-c3ccccc3)sc2c1=O the results were FUS yeast rescue inactive, aSyn rescue 1%, Abeta yeast res inactive and TDP43 rescue 7%.
`CCOC(=O)[C@]12CCCC=C1N(CCC1=CCCCC1)C(=O)[C@H](CC(=O)NCc1cccc3ccccc13)C2` gave FUS yeast rescue inactive, aSyn rescue 18%, Abeta yeast res inconclusive and TDP43 rescue 35µM*.
Screening C=CCn1c(SCc2ccc3nonc3c2)nnc1-c1cccs1 returned FUS yeast rescue inactive, aSyn rescue 12%, Abeta yeast res inactive, Mito fusion yeast 2% and TDP43 rescue 18µM*.
`COc1ccc(OC(F)(F)F)cc1CC1(C)C(=O)Nc2ccc(S(=O)(=O)NC3CCCCC3)cc21` (stereo not drawn) gave FUS yeast rescue 32µM*, aSyn rescue -6%, Abeta yeast res inactive and TDP43 rescue 12%.
For COc1ccccc1NC(=O)CSc1nnc(C2CCCCC2)o1 the results were FUS yeast rescue inactive, aSyn rescue 5%, Abeta yeast res inconclusive, Mito fusion yeast 10% and TDP43 rescue 18µM*.
Clc1ccc(CSc2nnc(-c3cccs3)o2)cc1Cl was read as FUS yeast rescue inactive.
Screening COc1ccc(S(=O)(=O)c2cnc3ccc(Cl)cc3c2N2CCCCC2C)cc1 (stereo not drawn) returned FUS yeast rescue inactive, Abeta yeast res inactive and TDP43 rescue 22%.
COC(=O)c1cccc(Nc2nc(-c3cccnc3)nc3ccccc23)c1 was read as FUS yeast rescue inactive, aSyn rescue 6%, Abeta yeast res inactive, Mito fusion yeast 9% and TDP43 rescue 10%.
Screening COc1cccc(C2C(C(=O)Nc3ccccc3)=C(C)Nc3nnnn32)c1OC (stereo not drawn) returned FUS yeast rescue inactive, Abeta yeast res inactive, Mito fusion yeast 0% and TDP43 rescue 28%.
`COc1ccc([C@H]2CC(=O)C=C(c3ccc(C)cc3)C2)cc1OC` gave FUS yeast rescue inactive, aSyn rescue 4%, Abeta yeast res inactive, Mito fusion yeast 17% and TDP43 rescue 13µM*.
For c1ccc(-c2cnc(-c3ccccc3)nn2)cc1 the results were FUS yeast rescue inactive, aSyn rescue -1%, Abeta yeast res inactive and TDP43 rescue 23%.
`C=CCc1ccccc1OCC(O)CN1C(=O)c2ccccc2C1=O` (stereo not drawn) gave FUS yeast rescue inactive, aSyn rescue 17%, Abeta yeast res inactive, Mito fusion yeast -1% and TDP43 rescue 11µM*.
`CC(C)CCNc1nc(Nc2ccccc2)c2cnn(C)c2n1` gave FUS yeast rescue inconclusive, Abeta yeast res inactive and TDP43 rescue 18µM*.
COc1cccc(/C=C2\CCC(C3CCCC3)C2=O)c1OC (stereo not drawn) was read as FUS yeast rescue 7.9µM*, aSyn rescue -10%, Abeta yeast res inactive, Mito fusion yeast -14% and TDP43 rescue inconclusive.
`COc1cc(Nc2cccc(-c3ccccc3)n2)cc(OC)c1OC` gave FUS yeast rescue inactive, aSyn rescue 5%, Abeta yeast res inactive and TDP43 rescue 32µM*.
`COc1ccccc1NC(=O)CSc1ncn(-c2ccccc2)n1` gave aSyn rescue 6%, Abeta yeast res inactive, Mito fusion yeast 8% and TDP43 rescue 10µM*.
Screening CC(=O)N(c1ccc2oc(=O)sc2c1)S(=O)(=O)c1cccs1 returned FUS yeast rescue 28µM*, aSyn rescue -2%, Abeta yeast res inactive, Mito fusion yeast -1% and TDP43 rescue 25%.
`CC1(C(=O)Nc2ccc(F)cc2F)CCN1C(=O)Cc1ccc(Cl)cc1Cl` (stereo not drawn) gave FUS yeast rescue inactive, aSyn rescue 14%, Abeta yeast res inactive and TDP43 rescue 16µM*.
Screening Cc1ccsc1/C=N/NC(=O)CSCc1ccc(Cl)cc1 returned FUS yeast rescue inactive, aSyn rescue inconclusive, Abeta yeast res inactive, Mito fusion yeast 8% and TDP43 rescue 14µM*.
For O=C(Nc1ccc(Cl)cc1)c1ccc2ncsc2c1 the results were FUS yeast rescue inactive, aSyn rescue -19%, Abeta yeast res inactive, Mito fusion yeast -66% and TDP43 rescue -7%.
For Cc1ccccc1CN1CCCCC(NC(=O)c2ccc3ccccc3c2)C1=O (stereo not drawn) the results were FUS yeast rescue inactive.

High-throughput results deposited in PubChem BioAssay by National Center for Advancing Translational Sciences (NCATS).
